The values below come from PubChem BioAssay.

Values without a mark were called inactive.

The target of this assay is Homeobox protein Hox-A13 (Mus musculus) (UniProt Q62424). Kind of assay: disruptors of Hoxa13 oligonucleotide interaction – biochemical, fluorescence polarization, labeled oligonucleotide, primary screen (AID 1185). The following applies: Hoxa13:DNA binding, 15 min, higher = more signal, called active from +8 up or from −8 down. On the technique in general: In fluorescence polarisation assays a small probe gives low polarisation when free and higher when bound to something large.
Chain of Homeobox protein Hox-A13 (Mus musculus) (Q62424 whole entry, looked up): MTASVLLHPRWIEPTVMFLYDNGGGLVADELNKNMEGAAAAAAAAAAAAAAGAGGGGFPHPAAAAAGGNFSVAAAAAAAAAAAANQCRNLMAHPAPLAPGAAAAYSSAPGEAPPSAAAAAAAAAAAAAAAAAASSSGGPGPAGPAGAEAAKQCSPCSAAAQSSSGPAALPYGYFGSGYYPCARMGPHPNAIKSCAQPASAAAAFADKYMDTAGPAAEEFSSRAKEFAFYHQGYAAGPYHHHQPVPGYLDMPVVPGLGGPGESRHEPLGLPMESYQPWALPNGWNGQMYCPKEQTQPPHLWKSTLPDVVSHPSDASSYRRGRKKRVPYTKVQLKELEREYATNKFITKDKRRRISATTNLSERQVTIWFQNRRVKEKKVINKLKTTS
Take `CO[C@H]1COC(=O)[C@@H](Cc2ccccc2)NC(=O)[C@@H](C)COC(=O)CCC[C@@H]1C`: the z-score is -0.733.

With `C[C@H]1CC[C@H]2C(=O)O[C@H](COc3ccc(C(C)(C)C)cc3)CN2[C@@H]1c1ccc(Br)cc1`, the z-score was 1.13.

Consider `CC(C)=NOC[C@@H](C)[C@H](OCc1ccccc1)C(C)C`, for which the z-score is 1.47. In the case of `CO[C@@H]1COC(=O)[C@H](CCSC)NC(=O)CC=C[C@@H](C)COC(=O)CCC[C@H]1C` it was -2.31. For the molecule `C[C@@H](ON=C1[C@H]2CCn3c(=O)n(-c4ccccc4)c(=O)n3[C@H]2[C@H](O)[C@@H]2O[C@H]12)c1cn([C@@H]2COC[C@H]2O)nn1`, the z-score is -2.77. In the case of `Cc1ccc(S(=O)(=O)N[C@@H]2COC(=O)[C@@H](C)COC(=O)CC=C[C@H]2C)cc1` it was -0.0483; in that of `CCOC(=O)[C@H](Cc1ccccc1)NC(=O)CCC1CC(OC(=O)NCCc2ccc(F)cc2)CC2(CCCC(COC(=O)NCc3ccccc3)O2)O1` (stereo partly specified), -2.25. As for `CC(C)CON=C1C[C@@H](O)[C@@H](O)[C@@H]2[C@@H]3C(=O)N(C4CCCCC4)C(=O)[C@@H]3CC[C@@H]12`, the figure is -4.41; as for `CCN1C(=O)[C@H]2[C@H]3[C@H](O)[C@H](O)CC(=NNC(=O)OCc4ccc(OC)cc4)[C@@H]3CC[C@H]2C1=O`, -1.25; as for `COC(=O)[C@H]1O[C@@H](c2c(OC)c(OC)c(C)c(OC)c2OC)[C@H](C)[C@@H](O)[C@H]1C`, 0.6.

Regarding `CC(CCN1CCCCc2nc(C)c(C)cc21)=NO[C@H](C)c1cn([C@H](CO)Cc2ccccc2)nn1`, the z-score is -5.13.
